The campaign covered roughly 53,000 sequences. About 3,700 (7%) were called active.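 Rule for the calls: active = gene knockdowns whose robust z-score for IL-1 alpha signal is at least 2 or at most -2, so actives lie on both sides; inactive = the rest.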 Only a selection was taken, and actives are over-represented in it overall.
Experiment: Components of the Cytosolic LPS Sensing Pathway: Gene Identification via Genome-wide siRNA Screen;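 note: robust z of the log signal after scaling to non-targeting control siRNA wells of the plate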
Conditions: RAW264.7 macrophages, IL-1a HTRF, actives lie on both sides, screened at 100 nM (by protocol), cells primed 5 h with Pam3CSK4 first
Method in brief: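 RAW264.7; siRNA 100 nM final, RNAiMAX, 48h 37 degrees C; Pam3CSK4 5 h; LipidA + TransIT-TKO 24 h; IL-1a HTRF; CellTiter-Glo viability; robust z vs negative-control median.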

| Sequence | z-score |
| --- | --- |
| CCGAAGCUUUAUCUUCUAUTT against Pkd2 | -0.719 (inactive) |
| GGACCAGGAUAGGACCAAUTT against Avpr2 | 2.33 (active) |
| CCACAUGCCUGAGAGAUUCTT against Spp2 | 1.28 (inactive) |
| GAAAAAAAUCCGUUCCCUCTT against Mrpl33 | 0.257 (inactive) |
| GCGGAGGAGUUUUCUUCGATT against Susd4 | 0.93 (inactive) |
| GGAUACAGAGUAUUUCAAGTT against Rtkn | -1.01 (inactive) |
| GGAUCCUUAAUCGAUACACTT against Gng3 | 2.38 (active) |
| GCAGAAGUUCAUUUUCCUATT against Olfr145 | 0.969 (inactive) |
| GGCUUCAUUUACUGUAACGTT against Flrt3 | -0.12 (inactive) |
| GGCGGAGGAAGAGUUCAACTT against Atp6v1e2 | -0.393 (inactive) |
| AUGGUGCUGUUUUAUUUGUTT against Olfr671 | -0.807 (inactive) |
| GGAUGAGGAGGAUACAAAGTT against Eif3c | 0.228 (inactive) |
| GGAUCCUUACAAUAACAUUTT against Mmut | 2.04 (active) |
| GGACUUGAAGAACUGUUAUTT against Hspa13 | -0.0642 (inactive) |
| CGAAGAAAACCAUAAGGACTT against Bdnf | -0.876 (inactive) |
| GCUAGGAACGAGGAGCUAATT against Prrt3 | 1.07 (inactive) |
| GGCUUAAGUUAGGCAAACUTT against Crtc3 | -0.0675 (inactive) |
| GGGAGAUCAUGAUAGCAGCTT against Cox5b | -0.828 (inactive) |
| GGGUUUCUGUUUGAUUCCATT against Gria1 | -0.747 (inactive) |
| GGACGUGACAGACAUUAUUTT against Htr5b | -2.81 (active) |
| GGGCUCGUUAAUCUUUUACTT against Nop10 | 0.753 (inactive) |
| GUUAACCCUGAGCCUAAACTT against Spata3 | 0.356 (inactive) |

| Sequence | z-score |
| --- | --- |
| GCCAGGAAACGACAAUAAATT against Slc5a11 | 0.731 (inactive) |
| GGAGAGCUAGCCUUAAUAATT against Bspry | 4.21 (active) |
| GCCUUUAUAGGAUUUCAAATT against Ppp2r5e | 0.678 (inactive) |
| GGAUUAAUGUUUCCUGACUTT against Mturn | 0.704 (inactive) |
| UAAAAAUGAGCCGGGCAAUTT against Ms4a5 | 1.42 (inactive) |
| GGUUCUCAUCAUUUCAACUTT against Sh3bgrl | -1.61 (inactive) |
| GGAAUGGGAUUACACCUACTT against Mymk | 2.67 (active) |
| GGAUCCGUGAAUGUAGUCATT against Rapgef4 | -0.793 (inactive) |
| CCGCGUGUUCCUUCUGAUUTT against S1pr3 | 1.43 (inactive) |
| GCUCAGUAAUCGCUGUCUATT against Olfr91 | -0.62 (inactive) |
| GGUUUCUUUCUCUGAGUUUTT against Man2a1 | 1.62 (inactive) |
| GCUCUGUUCACACGUUUAATT against Arhgap10 | -0.898 (inactive) |
| GGAGGACGUGAACUUUGACTT against Stk32c | 0.648 (inactive) |
| CCUUACCCAGCAAUAAAAATT against Thegl | 0.379 (inactive) |
| CCUCUUAAACAUGUCCUAGTT against Atp6v0a2 | -1.04 (inactive) |
| GGGCUUCUUUGCCACACUUTT against Rho | 0.761 (inactive) |
| GCUGCAUCUAAAGCCUUAATT against Olfr661 | 1.41 (inactive) |
| GGUGAACUGUAAUGGCUUCTT against Smyd2 | -0.209 (inactive) |
| GGAGUAUCGUAAUGCGGACTT against C4b | 0.598 (inactive) |
| GUGGUAAACAGAAUGGUGATT against Ccdc92b | -1 (inactive) |
| CCUUAAUAAAUCUAGUGGCTT against Stmn3 | -0.567 (inactive) |
| GCUACCUAUGCCAAUAUCATT against Efemp1 | -0.787 (inactive) |

| Sequence | z-score |
| --- | --- |
| GGUGAAUGGCAUGACCAUATT against Asb9 | 0.49 (inactive) |
| GCCUGUGGCUUAAACUUCATT against Vat1l | 0.11 (inactive) |
| GGUCAUCAAUGCCACAGCUTT against Lpo | -2.24 (active) |
| GCUGCACAAGUGCAUUUUUTT against Srp14 | -1.34 (inactive) |
| GGAUAAGAUAAUGUCUGUGTT against Olfr716 | -1.73 (inactive) |
| GGUUUUGGGUCUAUGCUUCTT against Sde2 | 0.311 (inactive) |
| GGCCAAGUUUGACAAGGAATT against Nap1l5 | 2.32 (active) |
| GGUACCUCUUCUCCUAAAGTT against Vps16 | 0.106 (inactive) |
| GGAAGGUAAUUGCUUUUAGTT against Gmeb1 | 0.533 (inactive) |
| GCAAACCUCAAUCUUGAAATT against Kif15 | 0.297 (inactive) |
| CUCCCUGGCAUUAAUCCGUTT against Tepp | 0.0788 (inactive) |
| GCAGAAAGCAACACGCCCUTT against Pramel20 | 0.631 (inactive) |
| GCAGCAAUCAGAUCAUGUATT against Platr26 | -0.694 (inactive) |
| GCAAGAACAUUAUGAAAGUTT against Epb41 | 0.905 (inactive) |
| GCCUGUCUGCCUUUGCUUCTT against H4c9 | 2.47 (active) |
| GGUGGAUGUCUUCUUCAACTT against Gata2 | 0.697 (inactive) |
| GCCCUGUUUACACCUCUGATT against Sec23a | -1.38 (inactive) |
| GGAGUAUCGUUUAUUCAUUTT against Slc2a2 | 0.161 (inactive) |
| GGUUUGAGUGGAAAAUUCATT against Csn1s2b | 0.904 (inactive) |
| GGCCUUAGAGAAAAUCUUUTT against Brd3 | 0.871 (inactive) |
| CCAUUCUUAUUGUUGAGAATT against Nek9 | -0.793 (inactive) |
| GCUACUAUCACAUAUGCACTT against Olfr1122 | -2.09 (active) |

| Sequence | z-score |
| --- | --- |
| GGUCCUCGGUUACAGAAACTT against Cnr2 | -0.263 (inactive) |
| GGAUUACAGAAGCCCACACTT against Plekhn1 | -0.719 (inactive) |
| GGCCUUCUCUGACUUUCUGTT against Zfp324 | -0.633 (inactive) |
| GCAAAAUAGCCCAGUAUAATT against Pax6 | -5.02 (active) |
| UUGUCAUUCACUUGAUGAATT against H2bu2 | 0.238 (inactive) |
| CCGUCAUCACUGAUCAGUUTT against Olfr684 | 2.7 (active) |
| CCUACUACUUCGUUAUCCGTT against Chrna2 | 0.447 (inactive) |
| GGUAAUGUUCUCCUUUGAATT against Dok1 | 4.89 (active) |
| GGCUUUCAAGAUUCAGUGATT against Gsta1 | 0.103 (inactive) |
| GGCAUCAACAGAAUAACCATT against Tomm34 | -1.31 (inactive) |
| GGCAUAACCAAAAGAAAGUTT against 4933427E11Rik | 0.648 (inactive) |
| CCAAAGAUGCUCCUCACCUTT against Olfr197 | -0.158 (inactive) |
| GCCUCAUCGUAUAUAAAAUTT against Atp5mpl | -1.64 (inactive) |
| GGCUCAAGACUUAAAUUCATT against Olfr1100 | 0.437 (inactive) |
| GCAUAACUCCCAUCCAUAGTT against Glra2 | -0.622 (inactive) |
| GGGAUUGUAUGAGUGCACATT against Coa4 | 0.657 (inactive) |
| ACCUGAAUUUGGUGACUGATT against Rdh18-ps | 0.368 (inactive) |
| CCCAAAAACGUGACAUCUUTT against Inppl1 | 0.901 (inactive) |
| CGAUGCAAAAAGAAUAGACTT against Mark1 | 0.673 (inactive) |
| GGUUGGUAGACUGUGCUUGTT against Hgsnat | -2.56 (active) |
| AUAUCAGACUGACAUAGCATT against Obox5 | 2.47 (active) |
| GGAAAAAACCACGAUUGAGTT against Pecam1 | -0.434 (inactive) |

| Sequence | z-score |
| --- | --- |
| GGAAAGCACCCAAGAAAUGTT against Gspt1 | -0.915 (inactive) |
| CCAUUAAUUACGUGUUUGUTT against Dixdc1 | -0.104 (inactive) |
| GGUCUAUUUGACCUCUUAATT against Bcl2l13 | 2.22 (active) |
| CCAGCCAGACUGAAAAAGCTT against Stmnd1 | -0.652 (inactive) |
| CCCUUACUUAGUCUCCACUTT against Olig1 | -0.025 (inactive) |
| GGAGGAGUCUUGAAUCCAGTT against Yod1 | -0.122 (inactive) |
| GCGAUUCUGUUGUUAGCUUTT against Rln1 | 0.134 (inactive) |
| GCUUGCUUCGCCUACAUUGTT against Slc46a3 | -0.501 (inactive) |
| GGUUUUGUUAAAGAAGACGTT against 4833439L19Rik | -2.25 (active) |
| GCCAUGUGAUCGAAUCCAGTT against Clip2 | -0.0773 (inactive) |
| GCAUAACUUAAACUGCUCATT against Zfp12 | 1.91 (inactive) |
| GGUCAGACAGCAAUUCACATT against Gpr146 | -2.7 (active) |
| GCGACAAAGCUCGUUAUGATT against Hmgb2 | -2.3 (active) |
| GGUCUUGCUGUUCGAAGAATT against Gsx1 | 0.417 (inactive) |
| GGUGGGUCAAUGAUCCAGGTT against Fabp9 | -2.11 (active) |
| GGAACAGAAGUCAAGUGGATT against Acsm5 | 2.69 (active) |
| GGGUGACAUGGUGACCAUCTT against Matk | 3.54 (active) |
| GGCUUGGAUUUUGAAAUACTT against Srcin1 | -0.792 (inactive) |
| GCCUUUUGAUGCUUCCUCUTT against Rusf1 | -0.696 (inactive) |
| GCUGGAGACGUAUUUGUCCTT against Olfr294 | 2.17 (active) |

— PubChem BioAssay AID1508600 (Functional Genomics Laboratory (NCATS/FGL), 2020)
